Data published in PubChem BioAssay AID1117361 (Southern Research Institute, 2015).
The whole screen tested about 3,600 compounds, of which about 900 (25%) were called active. No rule for the calls is given here. These entries were drawn from the full list. Potency and affinity values are given separately.

The molecules below were run against Protein Tat (Human immunodeficiency virus type 1 group M subtype B (isolate HXB2)) (UniProt P04608) (assay: HIV-1 Tat–TAR interaction blockers – biochemical, fluorescence polarization, FAM-labeled TAR RNA, counter-screen for Vif-APOBEC3G degradation inhibitor project, dose response (AID 1117361)). Conditions: Tat-TAR RNA binding; series mostly up to 100 µM; inhibition: at the top concentration.

Row | Structure (SMILES) | inhibition | outcome
1 | O=C(NCc1ccco1)c1cc(-c2cccc(Cl)c2)on1 | 15% (inactive) | 
2 | Cc1cc2oc(=O)cc(C)c2c(=O)o1 | 23.9% (inactive) | 
3 | CS(=O)(=O)N1CCc2cc(C(=O)OCC(=O)c3ccccc3)ccc21 | 6.76% (inactive) | 
4 | CCOC(=O)c1c(NC(=O)Cn2cc([N+](=O)[O-])cn2)sc2c1CCC2 | 4.05% (inactive) | 
5 | CCOC(=O)c1c(NC(C)=O)sc2c1CCCNC2=O | 2.7% (inactive) | 
6 | COc1ccc(C)cc1NC(=O)C1CC(=O)OC12CCCCC2 (configuration not stated) | 5.41% (inactive) | 
7 | Nc1c(S(=O)(=O)c2ccccc2)c2nc3ccccc3nc2n1/N=C/c1ccco1 |  | inactive
8 | Cc1cccc(S(=O)(=O)c2c(N)n(/N=C/c3ccco3)c3nc4ccccc4nc23)c1 | 7.43% (inactive) | 
9 | CC(=O)N1c2c(cc(Br)cc2S(=O)(=O)N2CCOCC2)CC1C (configuration not stated) | 8.11% (inactive) | 
10 | CCC(C)(C)n1nnnc1C(c1cc2cc(C)ccc2[nH]c1=O)N1CCCc2ccccc21 (configuration not stated) | 3.48% [at 50 µM] (inactive) | 
11 | COc1ccc2cc(C(c3nnnn3C3CCCC3)N3CCc4ccccc4C3)c(=O)[nH]c2c1 (configuration not stated) | 26.4% (inactive) | 
12 | COC(=O)c1ccc(S(=O)(=O)N2CCN(CCO)CC2)n1C |  | inactive
13 | O=C1c2c(O)ccc(O)c2C(=O)c2c(NCCNCCO)ccc(NCCNCCO)c21 | 3.01% (inactive) | 
14 | O=C(O)COc1ccc(NC(=O)c2ccco2)cc1 | 15% (inactive) | 
15 | COC(=O)COc1ccc2c(c1C)O/C(=C\c1ccco1)C2=O | 1% (inactive) | 
16 | COc1ccc(NC(=O)c2ccc(-n3cccn3)nc2)cc1 |  | inactive
17 | COc1ccccc1C1CC(=O)Nc2c1c(=O)n(C)c(=O)n2C (configuration not stated) | 6.76% (inactive) | 
18 | O=C(Nc1nnc(C2CC2)s1)c1ccc(S(=O)(=O)c2ccccc2)cc1 | 7.68% (inactive) | 
19 | CC(=O)Nc1nnc(-c2c(-c3c(Cl)cccc3Cl)noc2C)o1 |  | inactive

Row | Structure (SMILES) | inhibition | outcome
20 | CC12CCC(C(=O)NCCN3CCCCC3)(CC1=O)C2(C)C (configuration not stated) |  | inactive
21 | CC(C)C(C)NC(=O)COc1ccc(S(=O)(=O)N2CCOCC2)cc1Cl (configuration not stated) |  | inactive
22 | Clc1cccc(Cl)c1Cn1nnc(-c2cccs2)n1 |  | inactive
23 | COc1ccc(N(C(=O)COc2ccccc2OC)S(=O)(=O)c2ccc(C)cc2)cc1 | 2.73% (inactive) | 
24 | NC(=O)c1ccc(-n2nnnc2SCC(=O)Nc2ccccc2-c2ccccc2)cc1 | 5.41% (inactive) | 
25 | O=C(CSc1nnnn1-c1ccccc1)Nc1nsc(-c2ccccc2)n1 | 3.38% (inactive) | 
26 | Cc1cc2cc(C=O)c(Cl)nc2cc1C |  | inactive
27 | CCOc1cccc(SCc2noc(C(=O)NCC3CCCO3)c2C(=O)O)c1 (configuration not stated) | 9.46% (inactive) | 
28 | Cc1ccccc1OCC(=O)NCC1CCCO1 (configuration not stated) | 4.05% (inactive) | 
29 | Cc1cc2ncn(C(=O)N3CCOCC3)c2cc1C | 4.05% (inactive) | 
30 | O=C(CN1C(=O)NC2(CCCC2)C1=O)Nc1nc(-c2ccc(F)cc2)cs1 | 2.05% (inactive) | 
31 | COc1ccc(CN2C(=O)c3ccccc3C2C(=O)NCc2cccnc2)c(OC)c1 (configuration not stated) |  | inactive
32 | CCOc1ccc(N2C(=O)c3ccccc3C2O)cc1 (configuration not stated) |  | inactive
33 | C/C(=N\NC(=O)c1ccc(NS(=O)(=O)c2cccs2)cc1)c1ccccc1 | 1.65% (inactive) | 
34 | Cc1ccc(CN2C(=O)CCC2C(=O)N2CCN(c3ccc(F)cc3)CC2)cc1 (configuration not stated) | 2.73% (inactive) | 
35 | CC(=O)n1c(Cl)c(NC(=O)CCl)c2ccccc21 | 3.38% (inactive) | 
36 | CC(NC(=O)C(NS(=O)(=O)c1cccs1)C(C)C)c1ccc(S(N)(=O)=O)cc1 (configuration not stated) |  | inactive
37 | Cc1cc(C)cc(NCCC#N)c1 |  | inactive
38 | CCOC(=O)CC1Sc2ccccc2NC1=O (configuration not stated) |  | inactive

Row | Structure (SMILES) | inhibition | outcome
39 | Cc1cc(C)n(Cc2ccc(NC(=O)c3nn(C)cc3[N+](=O)[O-])cc2)n1 |  | inactive
40 | Cc1ccc2[nH]c(=O)c(CN(Cc3cccnc3)C(=O)c3ccncc3)cc2c1 |  | inactive
41 | COC(=O)Nc1sc2nc(C)cc(C)c2c1-n1cccc1 | 8.78% (inactive) | 
42 | O=C(COc1ccc([N+](=O)[O-])cc1)NC(C(=O)O)C(O)c1cccc([N+](=O)[O-])c1 (configuration not stated) | 12.4% (inactive) | 
43 | CCn1c(COc2ccc(=O)n(-c3ccccc3)n2)nnc1SCc1ccc(C)cc1 |  | inactive
44 | CCc1ccc(NC(=O)C(C)Oc2nnc(-c3cccs3)c(-c3cccs3)n2)cc1 (configuration not stated) | 2.7% (inactive) | 
45 | Cc1ccccc1SCc1noc(C(=O)NC(C)C)c1C(=O)O | 6.08% (inactive) | 
46 | CN(Cc1cccs1)C(=O)Cn1cnc2ccccc2c1=O |  | inactive
47 | COc1ccc([N+](=O)[O-])cc1CSc1nnc(NC(C)=O)s1 | 9.9% (inactive) | 
48 | COCCSc1nnc(NC(=O)Cc2ccccc2OC)s1 | 8.11% (inactive) | 
49 | Oc1ccc(/C=C/c2cnccn2)cc1 |  | inactive
50 | Cc1ccc(C)c(S(=O)(=O)Nc2ccc3scnc3c2)c1 | 1.36% (inactive) | 
51 | O=C(Nc1nncs1)c1c(F)c(F)c(F)c(F)c1F | 19.1% (inactive) | 
52 | O=C(CN(C1CCCCC1)S(=O)(=O)c1ccccc1)N1CCCC1 | 5.41% (inactive) | 
53 | Cc1nc2ccccn2c1/C(O)=C1\C(=O)C(=O)N(CCCn2ccnc2)C1c1ccncc1 (configuration not stated) | 18.9% (inactive) | 
54 | CCN(CC)CCCN1CC(O)=C(c2nc3ccccc3s2)C1=N | 5.41% (inactive) | 
55 | Cc1cc(Nc2ccc(C)c(C)c2)n2nc(C)nc2n1 | 2.03% (inactive) | 
56 | O=S(=O)(Nc1ccc(N2CCOCC2)cc1)c1ccccc1 |  | inactive
57 | Cc1cc(C(=O)N2CCOCC2)n(-c2ccccc2)n1 | 4.73% (inactive) | 
